# In publication PMC5540273 (PLoS ONE, 2017):
# Tested on: CSF1R
# Details: concentration: 1 μM, replicates: in singlicate; n = 1
# 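Also: KINOMEscan kinase panel screen.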
row,SMILES,%Inh [%]
1,Cc1ccc(C)c(NC(=O)NC2CCN(c3ccnc(Nc4ccc(F)cc4)n3)C2)c1 (stereo not shown) [GSK1379720],0
2,Cl.Cl.NCC(NC(=O)c1cc(-c2ccccc2)c(-c2ccnc3[nH]ccc23)s1)c1ccccc1 (stereo not shown) [GSK1321561],0
3,CN(C)Cc1ccc(-c2ccc3c(Nc4ccc(Oc5ccccn5)cc4)ccnc3c2)o1 [GW567148],38
4,COc1cccc(C(=O)Nc2cccc(Oc3ccc4nc(NC(=O)C5CC5)cn4n3)c2)c1,100
5,CNC(=O)c1ccccc1Nc1nc(Nc2ccc(N3CCOCC3)cc2)ncc1Cl.Cl [GSK1576028],97.5
6,C[C@@H]1CC[C@@H](C(=O)Nc2ccccc2)CN1c1cc(-c2ccc3c(N)n[nH]c3c2)nc(N)n1 [GSK2286062],0
7,Cn1cc(-c2ccc3c(c2)CCN3C(=O)Cc2cccc(Cl)c2)c2c(N)ncnc21 [GSK2606590],97.6
8,FC(F)(F)c1ccc(/C=C/c2cncnc2Nc2ccc3[nH]c(Cc4ccccc4)nc3c2)cc1 [GW709199],4
9,COc1cccc(NC(=O)NC2CCN(c3ccnc(Nc4cc(OC)c(OC)c(OC)c4)n3)C2)c1 (stereo not shown) [GSK1379763],34
10,Fc1ccc(-c2ncn(C3CCNCC3)c2-c2ccnc(Oc3ccc(-c4ccccc4)cc3)n2)cc1 [SB-245391],12
11,Oc1cc(Nc2ccnc3cc(I)ccc23)ccc1F [GW552771],23
12,COC(=O)Nc1nc2ccc(Oc3ccc(NC(=O)Nc4cc(C(F)(F)F)ccc4F)cc3)cc2n1C.Cl [GW692089],86
13,CC(=O)N1CCN(c2ccc(Nc3nccc(-c4sc(C(C)C)nc4-c4cccc(NS(=O)(=O)c5cccc(Cl)c5)c4)n3)cn2)CC1 [GSK1660437],36
14,Cl.Cl.NCC(C(=O)Nc1cc(Br)c(-c2ccnc3[nH]ccc23)s1)c1ccccc1 (stereo not shown) [GSK1269851],28
15,CC(C)(C)c1ccc2nccc(Nc3cccc(O)c3)c2c1 [GW856795],12
16,NCCCC(NC(=O)c1cc(Br)c(-c2ccnc3[nH]ccc23)s1)c1ccccc1.O=C(O)C(F)(F)F.O=C(O)C(F)(F)F (stereo not shown) [GSK1287544],2
17,Cl.c1ccc(-c2ccc3c(Nc4ccc5[nH]ncc5c4)ccnc3c2)nc1 [GW440137],27
18,c1ccc(Oc2ccc(Nc3ccnc4cc(-c5ccc(CNCCN6CCOCC6)o5)ccc34)cc2)nc1 [GW567145],68
19,O=C(Nc1cccc(Oc2ccc3nc(NC(=O)C4CC4)cn3n2)c1)c1ccccc1C(F)(F)F,100

row,SMILES,%Inh [%]
1,CC(C)c1nc(-c2cccc(NS(=O)(=O)c3c(F)cccc3F)c2F)c(-c2ccnc(Nc3ccc(N4CCOCC4)nc3)n2)s1 [GSK2008607],86
2,Nc1ncc(-c2cccnc2)c2scc(-c3ccc4c(c3)CCN4C(=O)Cc3ccccc3)c12 [GSK683281],99.2
3,Cn1cc(-c2ccc3c(c2)CCN3C(=O)Cc2cccc(F)c2)c2c(N)ncnc21 [GSK2603358],94.7
4,Cl.NC(=O)c1cccc(Nc2nccc(Nc3ccc(Oc4c(Cl)cccc4Cl)c(Cl)c3)n2)c1 [GW659009],10
5,COCCOCCOc1cc2ncc3c4ccc(C#N)cc4[nH]c3c2cc1OC,50
6,COc1cccc(-c2ccc3c(NC(=O)C4CC4)n[nH]c3n2)c1 [SB-710903],10
7,Nc1ncc(-c2ccc3nccc(-c4ccncc4)c3c2)cc1S(=O)(=O)N1CCOCC1 [GSK1627798],3
8,Cc1ccc(C(=O)N2CC[C@@H](O)C2)cc1-n1c(C)cc(OCc2ccc(F)cc2F)c(Br)c1=O,75
9,O=C(O)C(F)(F)F.O=C(O)C(F)(F)F.O=c1[nH]ccc2nc(N[C@@H]3CCCNC3)nc(Nc3ccc(S(=O)(=O)N4CCOCC4)cc3)c12 [GSK2177277],99.9
10,COc1cc(Nc2nccc(-c3c(-c4cccc(NC(=O)c5c(F)cccc5F)c4)nn4ncccc34)n2)cc(OC)c1OC [GSK327238],100
11,COc1cccc(C2=C(Nc3ccc(Cl)c(C(=O)O)c3)C(=O)NC2=O)c1 [SB-390769],0
12,Cc1ccc(C(=O)Nc2ccc(Nc3ccnc4cc(-c5nccs5)ccc34)cc2O)cc1.Cl [GW494702],20
13,CCn1c(-c2nonc2N)nc2c(C#CC(C)(C)O)nc(OC[C@H](N)c3ccccc3)cc21 [GSK943949],35
14,COC(=O)Nc1nc2cc(Oc3ccc(NC(=O)Nc4cc(C(F)(F)F)ccc4F)cn3)ccc2[nH]1.Cl.Cl [GW681170],67
15,Cl.Cl.NCC(NCc1ccc(-c2ccnc3[nH]ccc23)s1)c1ccccc1 (stereo not shown) [GSK1321565],50
16,O=c1[nH]cc(-c2ccc(N3CCOCC3)cc2)c2sc(-c3cn[nH]c3)cc12 [GSK2276055],33
17,c1ccc(-c2cnc3nccnn23)cc1 [AH20685],0
18,COc1cc(Nc2nccc(-c3c(-c4cccc(NC(=O)c5c(F)cccc5F)c4)nn4ccccc34)n2)cc(OC)c1OC [GSK323521],93
